Shown is part of a subset that was picked to be rich in hits.
ALOX12 inhib = inhibitors of human 12-lipoxygenase (ALOX12). 0.12% of 150,000 active. AID 1452. Potency, µM (top dose mostly 57.1 µM), for the others: top-dose activity change, negative = inhibition, actives largely listed as inhibitors. purified 12-hLO, xylenol orange hydroperoxide absorbance; further: nearly all actives have a fitted effect of over 55% in size
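Xylenol orange chromogenic assay: hydroperoxide from 12hLO oxidises Fe(II), giving red-shifted Fe(III)-XO absorbance. Conditions: 150 nM enzyme, 40 uM arachidonic acid, 25 mM Hepes pH 7.0, 0.01% Triton X-100, 30 min, room temperature.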
15-hLO-2 inh = blocks human 15-lipoxygenase 2 activity; O15296; purified 15hLO-2, xylenol orange hydroperoxide absorbance; Potency, µM (top dose mostly 57.1 µM), inactives show at the highest dose activity change, negative = inhibition, usual class: inhibitors; 0.56% of 110,000 active; further: nearly all actives have a fitted effect of over 60% in size
Target sequence (O15296 whole entry, looked up): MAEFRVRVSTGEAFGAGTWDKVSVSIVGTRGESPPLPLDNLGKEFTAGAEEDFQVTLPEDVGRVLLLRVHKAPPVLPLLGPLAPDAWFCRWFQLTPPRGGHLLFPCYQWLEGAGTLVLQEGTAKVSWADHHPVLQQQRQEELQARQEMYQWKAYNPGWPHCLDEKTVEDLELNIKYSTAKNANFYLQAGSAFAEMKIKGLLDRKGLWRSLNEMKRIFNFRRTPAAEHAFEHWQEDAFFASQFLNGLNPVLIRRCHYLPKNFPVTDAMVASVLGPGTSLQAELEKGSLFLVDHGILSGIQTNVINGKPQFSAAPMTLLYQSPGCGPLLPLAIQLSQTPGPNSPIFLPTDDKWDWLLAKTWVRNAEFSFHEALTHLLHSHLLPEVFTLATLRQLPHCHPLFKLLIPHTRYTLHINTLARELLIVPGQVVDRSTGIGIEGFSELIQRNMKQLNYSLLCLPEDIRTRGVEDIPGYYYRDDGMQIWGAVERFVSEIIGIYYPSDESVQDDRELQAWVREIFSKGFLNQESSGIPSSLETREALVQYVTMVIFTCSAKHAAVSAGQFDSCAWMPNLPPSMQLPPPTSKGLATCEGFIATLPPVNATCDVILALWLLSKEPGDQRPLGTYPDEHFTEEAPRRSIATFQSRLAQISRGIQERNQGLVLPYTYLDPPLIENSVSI
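Purified human 15hLO-2 (50 nM) preincubated 15 min with compound, then 45 uM arachidonic acid for 90 min at RT in 25 mM Hepes pH 7.5, 0.01% Triton X-100. Hydroperoxide detected by Fe-xylenol orange; 573/405 nm absorbance ratio.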
Active calls of the source: *; ? = inconclusive; . = no result shown; [ ] = another dose, or the depositor's remark. The call rests on the fitted dose curve; in most records, active means well fitted curve in the direction sought with a large enough effect; inconclusive means small, poorly fitted or top-dose-only effect, or another doubt; inactive means no such curve, though single readings can be large; an effect the other way counts as inactive or inconclusive. On the % scale 0 is the no-effect control and ±100 the full control effect; potency means the concentration at half of the fitted maximal effect.

SMILES	ALOX12 inhib	15-hLO-2 inh
O=C(NCCc1ccccc1)C(=O)NC1CCCCC1	-4%	-1%
COC(=O)C1=C(C)Nc2ccc(C)cc2S1	-20%	6.3µM*
Ic1ccc2c(c1)N(c1ccccc1)c1cc(Nc3ccc4nc5ccc(I)cc5[n+](-c5ccccc5)c4c3)ccc1N2	0%[11.4 µM]	-15%[11.4 µM]
Fc1ccccc1NC(=S)NCCc1ccccc1	-5%	-15%
CCOC(=O)c1c(-c2ccccc2)csc1NC(=O)C1CCCO1 (centres undefined)	-3%	-23%
COC(=O)c1ccc2c(c1)SC1=C(CCCC1=O)N2	-17%	?
O=c1c2ccccc2sn1-c1ccc(S(=O)(=O)N2CCCC2)cc1	?	0.4µM*
CCOc1ccccc1NC(=S)Nc1ncccc1C	20µM*	.
CC1=C(C(=O)c2ccccc2)C(c2cn(-c3ccccc3)nc2-c2ccc(Cl)cc2)NC(=S)N1 (centres undefined)	16µM*	7.9µM*
CCCCC[C@H](CC(=O)NO)C(=O)N[C@@H](C(=O)N1CCC[C@H]1CO)C(C)C	-3%	-9%
Cc1cc(O)c(NC(=S)NC(=O)c2ccc(-c3ccc(Cl)cc3)o2)cc1C	?	13µM*
NCC[C@H]1CCC[C@H](CCN)N1	-4%	33%
O=C(/C=C1\NC2(CCCC2)Cc2ccccc21)C(=O)N/N=C/c1ccc(O)c(O)c1	0.89µM*	.
Nc1c(N=Nc2ccc(-c3ccc(N=Nc4cc(S(=O)(=O)O)c5ccccc5c4N)cc3)cc2)cc(S(=O)(=O)O)c2ccccc12	?	3.2µM*
COc1ccc(S(=O)(=O)N(C(C)=O)c2ccc3oc(=O)sc3c2)cc1	8.9µM*	-23%
S=C(NCc1ccco1)Nc1cccc(Cl)c1	-5%	-13%
CCOc1cc(/C=C2\SC(=S)N(Nc3ccccc3)C2=O)ccc1O	?	13µM*
C[C@@]12C(=O)OC(=O)[C@@]1(C)[C@H]1CC[C@@H]2O1	2%	10%
CCOC(=O)Cc1csc(NC(=O)NC2(C(F)(F)F)Oc3ccc(Cl)cc3O2)n1 (centres undefined)	-25%	?
CN1CSC2=C(C#N)C(c3cccc(OCc4ccccc4)c3)CC(=O)N2C1 (centres undefined)	-6%	?
CCC1=NNc2cccc3c(OC)ccc1c23	-5%	5µM*
S=C(NCc1ccco1)Nc1ccc(Cl)c(Cl)c1	18µM*	?
CN1/C(=C\C(=S)NC(=O)c2ccc([N+](=O)[O-])cc2)C(C)(C)c2ccccc21	1%	.
Oc1cc(O)cc(/C=C\c2ccc(O)c(O)c2)c1	?	3.2µM*
C[C@H]1Cc2c(-c3ccccc3)nc3c(c2CO1)CN(C(=O)c1ccco1)CC3	-2%[11.4 µM]	.
SMILES	ALOX12 inhib	15-hLO-2 inh
OC[C@@H]1O[C@@H](n2cnc3c(N[C@@H]4C[C@@H]5CC[C@H]4C5)ncnc32)[C@@H](O)[C@H]1O	-5%	3%
CC1=NOC(=O)/C1=C/c1ccc(N(C)C)cc1	-3%	-12%
CN1C[C@@H](C(=O)N[C@]2(C)O[C@]3(O)[C@H]4CCCN4C(=O)[C@H](Cc4ccccc4)N3C2=O)C[C@H]2c3cccc4[nH]cc(c34)C[C@@H]21	-1%	15%
CC(=O)[C@@H]1[C@H]2[C@H](C(=O)[C@H]3OC[C@@H]2O3)[C@H]2C=Cc3ccccc3N21	-9%	-21%
CCCN1C[C@@H](CSC)C[C@H]2c3cccc4[nH]cc(c34)C[C@@H]21	-6%	19%
O=C(NCCCN1CCOCC1)c1ccc(Cc2nc3ccccc3[nH]2)cc1	-5%	.
COc1cc(/C=C2\SC(=S)N(Nc3ccccc3)C2=O)ccc1O	-26%	.
N#Cc1cccc(NC(=O)CSc2ccc3c4c(cccc24)C(=O)c2ccccc2-3)c1	-2%	13µM*
CCOc1ccccc1N1CSC2=C(C#N)C(c3c(OC)ccc4ccccc34)CC(=O)N2C1 (centres undefined)	?	10µM*
Cc1ccc(-c2c(C#N)c(N)nc3c2CCCCC3)cc1	5%	2%
CC12CC3CC(C)(C1)CC(C(=O)NC(=S)N1CCCCC1)(C3)C2	16µM*	?
O=C1CC(=O)N(c2ccccc2)N1c1ccccc1	-11%	.
CCc1cccc(NC(=O)CSCc2cc(=O)[nH][nH]2)c1	1%	10%
Nc1ccc(-c2ccc(N)c(O)c2)cc1O	-6%	-23%
CCCCCCCCCCCC1=C(O)C(=O)C=C(O)C1=O	8.9µM*	32µM*
COC(=O)c1ccc2c(c1)C(C)(C)C(/C=C/c1ccccc1O)=[N+]2C	14µM*	16µM*
CN(C)C1CCN(C(=O)c2ccc(-n3c(=O)c(=O)[nH]c4ccccc43)cc2)C1 (centres undefined)	-2%	.
COc1ccccc1/C=C/C=N/n1c(-c2ccc(C)cc2)n[nH]c1=S	2%	.
C#CC[N+](C)(C)CCCCCCCCCC	-1%	.
NC[C@H](O)C1CCCCCCC1	5%	18%
C[C@H]1Cc2c(-c3ccccc3)nc3c(c2CO1)CN(C(=O)NCc1ccco1)CC3	-1%[11.4 µM]	.
CCCCc1cc2c(cn1)=C(OC(=O)c1cccs1)C(C)(OC(=O)CC)C(=O)C=2 (centres undefined)	-6%[11.4 µM]	.
Cc1ccc(-n2sc3ccccc3c2=O)cc1S(=O)(=O)N1CCCCC1	3.2µM*	0.63µM*
O=C(O)c1ccc(NS(=O)(=O)c2cccc3ccccc23)cc1	2%	.
OCc1ccccc1N=c1ssnc1Cl	-11%	?
SMILES	ALOX12 inhib	15-hLO-2 inh
COc1ccc(N2CSC3=C(C#N)C(c4cc(OC)ccc4OC)CC(=O)N3C2)c(OC)c1 (centres undefined)	?	10µM*
CCOc1ccccc1NC(=S)Nc1ccccc1F	-12%	1%[11.4 µM]
C=CCOc1ccc(C2NC(=S)NC(C)=C2C(=O)c2ccccc2)cc1OC (centres undefined)	-24%	.
C[C@H]1Cc2c(-c3ccccc3)nc3c(c2CO1)CN(C(=O)Nc1cccc(C#N)c1)CC3	-1%[11.4 µM]	.
CO[C@@H]1/C=C\O[C@]2(C)Oc3c(C)c(O)c4c(O)c(cc(O)c4c3C2=O)NC(=O)/C(C)=C\C=C/[C@H](C)[C@@H](O)[C@H](C)[C@H](O)[C@H](C)[C@H](OC(C)=O)[C@@H]1C	4%[11.4 µM]	-16%[11.4 µM]
O=C1NC(=O)C(c2cn(-c3ccccc3)nc2-c2ccc(F)cc2)N1 (centres undefined)	-1%	1%
Nc1cc(-c2ccccc2)ccc1O	?	13µM*
CCOc1cc(NC(=S)Nc2cccc(OC)c2)c(OCC)cc1NC(=O)c1ccc(C)cc1	-17%	?
CCCCC/C=C\C/C=C\CCCCCCCCCC(=O)NC(C)C(=O)O (centres undefined)	5%	.
CC1=C(C)/C(=N\OS(=O)(=O)c2ccc(C)cc2)C=CC1=O	2%	.
Cc1ccc(N(CC(=O)N/N=C/c2cc(C)n(-c3ccccc3)c2C)S(C)(=O)=O)c(C)c1	-6%	-1%
COc1ccc(NC(=S)NCCc2ccc(Cl)cc2)c(OC)c1	?	25µM*
N#Cc1cccc(NC(=O)CSc2ccccc2)c1	-12%	-2%
COc1ccc(CCN2C(=O)CC(N3CCOCC3)C2=O)cc1OC (centres undefined)	-5%	.
CCCCSc1nc2c(cc1C#N)CCC2	-12%	7%
COc1ccc(/C=N/NC(=O)C(=O)/C=C2\NC3(CCCC3)Cc3ccccc32)cc1	-3%	.
Cc1cc(-c2ccc(N=Nc3ccc4c(S(=O)(=O)O)cc(S(=O)(=O)O)c(N)c4c3O)c(C)c2)ccc1N=Nc1ccc2c(S(=O)(=O)O)cc(S(=O)(=O)O)c(N)c2c1O	0%	20µM*
O=C1[C@@H]2[C@@H]3C=C[C@H]([C@@H]2C(=O)N1CN1CCSCC1)[C@@H]1[C@@H]2C(=O)N(CN4CCSCC4)C(=O)[C@@H]2[C@H]31	7%[11.4 µM]	-5%[11.4 µM]

Screening data as filed in PubChem BioAssay.
